# Records with an inconclusive call do not appear. Where a call stands in place of a potency, no number is given. Activity calls are given as the source filed them. The call rests on the fitted dose curve; in most records, active means well fitted cell-killing curve with a large enough effect; inconclusive means small, poorly fitted or top-dose-only effect; inactive means flat fitted curve, though single readings scatter.
# Test: Cell Viability - LYMP2-017 (AID 972); further: nearly all actives have a fitted effect of over 55% in size
# Details: LYMP2-017 lymphoblastoid cell viability; series mostly up to 92.2 µM
# Outline: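 LYMP2-017 human lymphoblastoid cells (2500/well) settled 5 hr at 37 C, then exposed to compound 24 hr at 37 C in complete medium. Viability taken as intracellular ATP by CellTiter-Glo luminescence after 30 min at RT; AC50 from Hill fits.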
# Potency means the concentration at half of the fitted maximal effect.
row,SMILES,Potency
1,CCOCCOC(C)=O,inactive
2,COc1ccc(C(c2ccc(OC)cc2)C(Cl)(Cl)Cl)cc1,inactive
3,O=C(O)C(Cl)Cl,inactive
4,O=C(O)COc1ccccc1,inactive
5,O=[N+]([O-])c1c2ccccc2cc2ccccc12,inactive
6,CC(C)(O)C(=O)Nc1ccc([N+](=O)[O-])c(C(F)(F)F)c1,inactive
7,CN(C)NC(=O)CCC(=O)O,inactive
8,CCCCCCCCc1ccc(O)cc1,inactive
9,O=[N+]([O-])c1cc([N+](=O)[O-])c2ccccc2c1,inactive
10,CN(C)[C@@H]1C(=O)C(C(N)=O)=C(O)[C@@]2(O)C(=O)C3=C(O)c4c(O)cccc4[C@@](C)(O)[C@H]3[C@H](O)[C@@H]12,inactive
11,CC(=O)[O][Hg][c]1ccccc1,631 nM (active)
12,O=S(=O)(c1ccc(Cl)cc1)c1ccc(Cl)cc1,inactive
13,CCCCOC(=O)c1ccccc1C(=O)OCc1ccccc1,inactive
14,O=[N+]([O-])c1c(Cl)c(Cl)cc(Cl)c1Cl,inactive
15,COC(C)(C)CCCC(C)C/C=C/C(C)=C/C(=O)OC(C)C (stereo unspecified),inactive
16,Nc1ccc(Sc2ccc(N)cc2)cc1,inactive
17,Nc1ccc(Cl)cc1N,inactive
18,C=CC(=O)NCNC(=O)C=C,inactive
19,Cc1cc(O)ccc1Cl,inactive
20,C1CCC(NC2CCCCC2)CC1,inactive
21,CCCCC(CC)COC(=O)c1ccccc1C(=O)OCC(CC)CCCC (stereo unspecified),inactive
22,Nc1ccc([N+](=O)[O-])cc1,inactive
23,c1cc2ccc3cccc4ccc(c1)c2c34,inactive
24,OCCCBr,inactive
25,Nc1ccc(Cl)cc1,inactive
26,CCOP(=O)(NC(C)C)Oc1ccc(SC)c(C)c1 (stereo unspecified),inactive
